ELG1 genotox: qHTS screen for small molecules that induce genotoxicity in human embryonic kidney (HEK293T) cells expressing luciferase-tagged ELG1. HEK293T ELG1-luciferase reporter, luminescence, 16 h. Potency, µM (top dose mostly 46 µM), for inactives: at the top dose activity change, positive = activation, actives largely listed as activators. 1.3% of 330,000 active; also: % of control where 0% means no effect; nearly all actives have a fitted effect of over 60% in size
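Quantitative HTS format in 1536-well plates. HEK293T ELG1-luciferase reporter cells receive test compound and are incubated 16 hr at 37 °C, 5% CO2; ONE-Glo added, 30 min room temperature, then luminescence read.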
Rab9 promoter act: qHTS Assay for Rab9 Promoter Activators. Potency, µM (series often up to 9.22 µM), inactives show at the top dose activation, negative = inhibition, hits mostly activators. 2.8% of 320,000 active. AID 485297, 2010. Huh7 Rab9 promoter-luciferase reporter, luminescence, 24 h; also: % of control where 0% means no effect; nearly all actives have a fitted effect of over 60% in size
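Luminescence read-out: Huh7 cells stably expressing Rab9-luciferase, treated 24 h with compound at 37 °C, then lysed with luciferase reagent for 10 min at ambient before reading.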
NPC1 promoter act: qHTS Assay for NPC1 Promoter Activators | 2.4% of 320,000 active | Potency, µM (series often up to 9.22 µM), without a hit: at the top dose activation, usual class: activators | Huh7 NPC1 promoter luciferase reporter, 24 h; also: % of control where 0% means no effect; nearly all actives have a fitted effect of over 60% in size
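Luminescence read-out of NPC1 promoter-driven luciferase in stably transfected Huh7 cells; compounds delivered in DMSO and left 24 h at 37C, 5% CO2, qHTS titration format.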
SMN2 splice enh: qHTS Assay for Enhancers of SMN2 Splice Variant Expression; HEK293 SMN2-luciferase splicing reporter, luminescence, 30-36 h; Potency, µM (highest dose often 46.1 µM), for the others: top-dose activity change, positive = activation, hits mostly activators; 2.8% of 210,000 active; also: % of control where 0% means no effect; nearly all actives have a fitted effect of over 55% in size
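HEK293 cells carry an SMN2 […]–luciferase reporter in which exon 7 inclusion puts luciferase in frame. Cells were plated 10-12 h before compound addition, then incubated 30-36 h at 37C. ONE-Glo luminescence was read; sodium butyrate at 4.5 mM final served as control.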
FLuc modulator: qHTS profiling assay for firefly luciferase inhibitor/activator using purifed enzyme and Km concentrations of substrates (counterscreen for miR-21 project). Luciferin 4-monooxygenase (Photinus pyralis), P08659. purified FLuc, Km substrates, luminescence inhibition. Potency, µM (series often up to 57.5 µM), without a hit: at the top dose activity change, negative = inhibition, actives largely listed as inhibitors. 6.9% of 360,000 active;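 also: plate controls were vehicle for no effect and reference inhibitor for full effect; nearly all actives have a fitted effect of over 55% in size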
Target sequence (P08659 whole entry, looked up): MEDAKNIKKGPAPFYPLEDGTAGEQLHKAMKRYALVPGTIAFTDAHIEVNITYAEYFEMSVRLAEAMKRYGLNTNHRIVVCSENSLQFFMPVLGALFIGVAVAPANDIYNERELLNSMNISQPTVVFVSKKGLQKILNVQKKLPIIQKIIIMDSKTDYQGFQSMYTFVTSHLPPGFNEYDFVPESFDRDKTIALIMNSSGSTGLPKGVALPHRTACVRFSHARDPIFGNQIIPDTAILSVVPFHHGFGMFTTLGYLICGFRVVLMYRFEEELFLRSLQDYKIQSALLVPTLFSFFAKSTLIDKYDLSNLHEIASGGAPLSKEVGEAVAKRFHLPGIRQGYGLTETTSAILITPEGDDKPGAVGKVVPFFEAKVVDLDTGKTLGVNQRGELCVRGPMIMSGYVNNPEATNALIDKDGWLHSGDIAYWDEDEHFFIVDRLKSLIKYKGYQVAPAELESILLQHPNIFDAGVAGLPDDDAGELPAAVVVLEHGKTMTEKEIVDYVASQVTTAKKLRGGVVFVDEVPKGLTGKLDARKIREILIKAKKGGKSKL
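Purified P. pyralis luciferase (10nM final) with 10uM D-luciferin and 10uM ATP (Km levels) in 50mM Tris acetate pH 7.5, 10mM Mg acetate, 0.01% Tween-20, 0.05% BSA; qHTS 6-point titration, ~60 µM downward; luminescence read.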
* = called active by the depositor; ? = inconclusive; . = no result given; [ ] = dose if it differs, or a comment. Most compounds without a hit are left out; they make up all but 7.5% or so of the library. Calls follow the shape of the dose curve; as a rule, active = well fitted curve in the direction sought with a large enough effect; inconclusive = small, poorly fitted or top-dose-only effect, or another doubt; inactive = no such curve, though single readings can be large; an effect the other way counts as inactive or inconclusive. Potency is read from the fitted curve at half-maximal effect.

SMILES	ELG1 genotox	Rab9 promoter act	NPC1 promoter act	SMN2 splice enh	FLuc modulator
COC(=O)c1cn(-c2ccccc2)nc1C(=O)OC	6%	0%	-1%	-8%	-22%
COc1ccc(NC(=O)CCCn2c(=O)c3cccn3c3ccccc32)c(OC)c1	.	.	.	.	0.85µM*
COc1ccc(Cn2c(-c3ccco3)nc3oc4cc(OC)ccc4c(=O)c3c2=O)cc1	?	4µM*	3.2µM*	4%	?
CCOC(=O)c1c(C)[nH]c(C(=O)COC(=O)CSC)c1C	3%	-6%	-3%	8%	11µM*
CC[n+]1c(/C=C2\Sc3ccccc3N2C)ccc2cccc(C)c21	-19%	-55%	-42%	-87%	-15%
O=C(COC(=O)C1COc2ccccc2O1)NC1CCCCC1 (configuration not stated)	1%	.	.	.	.
COc1cc(/C=N/NC(=O)c2ccc(NS(=O)(=O)c3cccs3)cc2)cc(OC)c1O	-1%	-7%	-1%	.	?
O=C(Nc1ccc(-c2noc(COc3ccccc3Cl)n2)cc1)c1ccco1	?	?	3.2µM*	11µM*	11µM*
O=C(CSc1ncc(S(=O)(=O)c2ccccc2)c(=O)[nH]1)Nc1ccccc1Cl	-1%	-2%	-2%	.	3%
CCOC(=O)c1ccc(N2C=C(C(=O)OC)C(c3ccc(OC)c(O)c3)C(C(=O)OC)=C2)cc1	5%	1%	1%	.	17µM*
COc1cc(/C=N/Nc2ccc(Cl)c(C(=O)O)c2)ccc1OCC(=O)N1C(C)CCCC1C (configuration not stated)	8%	-2%	0%	22%	?
CCc1ccc(-c2cc(C(=O)O)c3ccccc3n2)s1	16%	1.4µM*	2µM*	.	0.54µM*
Cc1cc(N)n2ncc(-c3ccccc3)c2n1	10µM*	1.6µM*	2.8µM*	16µM*	9.5µM*
Cc1ccc(-c2csc(N)n2)s1	?	8%	?	3%	15µM*
Cc1ccccc1C(=O)NNC(=O)CSc1nc(-c2ccccc2)cc(=O)[nH]1	6%	20%	11%	5%	11µM*
CC(C)(C)n1ncc2c(=O)n(CC(=O)NCc3ccco3)cnc21	?	3.2µM*	3.2µM*	13µM*	?
CCCCc1ccc(/C=C2\C(=O)c3ccccc3C(O)=C2C(=O)OCC)cc1	1%	-2%	-1%	8%	11µM*
Cc1ccccc1Cn1cc(NC(=O)c2cc(C3CC3)on2)cn1	-11%	?	?	.	19µM*
Cc1cc(Cl)ccc1OCCCC(=O)N1CCOCC1	?	?	24%	-11%	?
Cn1nc(-c2ccccc2)c(C#N)c1Sc1cccc(Cl)c1	-6%	-2%	-4%	-21%	3%
CCOc1ccc(-c2cc(C(=O)NCCCN3CCCC3)c3ccccc3n2)cc1	13%	1%	2%	.	12µM*
Brc1ccc(-c2cnc(-c3cccs3)o2)cc1	?	4µM*	?	?	5.4µM*
Cc1ccc(C)c(NC(=O)N2CCc3ccccc3C2)c1	?	?	29%	.	?
O=C(CN1C(=O)NC2(CCCC2)C1=O)Nc1cccc(-c2nnc3n2CCCCC3)c1	-1%	-1%	2%	1%	-1%
COc1ccc(C(=O)OCC(=O)c2ccc3c(c2)NC(=O)CO3)cc1OC	0%	.	.	.	.
SMILES	ELG1 genotox	Rab9 promoter act	NPC1 promoter act	SMN2 splice enh	FLuc modulator
Cc1ccc(N/N=C2\CS(=O)(=O)N(C)c3ccsc32)cc1	17%	?	3.5µM*	0.89µM*	12µM*
O=C(Nc1ccc(-c2cn3ccsc3n2)cc1)C1COc2ccccc2O1 (configuration not stated)	-1%	3.2µM*	?	9%	27µM*
CCOC(=O)c1ccc2nc(NC(=O)c3ccco3)sc2c1	?	0.71µM*	0.89µM*	2.2µM*	2.7µM*
COc1ccc(NC(=O)c2ccc(-c3nc(CSc4ccccc4)c(C)o3)cc2)cc1OC	.	.	.	.	-4%
CCN1c2ccccc2-c2nc3ccccc3n2C1c1ccco1 (configuration not stated)	-6%	4%	0%	-18%	3%
COc1ccc(NC2=C(C)C(=O)CC2)cc1	18µM*	1%	-4%	?	3%
Cc1ccc(CSc2nnc(SCC(=O)N/N=C/c3ccccc3OCC(=O)O)s2)cc1	0%	-4%	-2%	.	1.5µM*
Clc1cccc(-n2ncc3c(NC4CCCCC4)ncnc32)c1	.	.	.	.	4.8µM*
O=C(Nc1nc2ccccc2[nH]1)c1ccc(Cl)cc1	?	0.32µM*	0.32µM*	.	0.43µM*
COc1cccc(CNn2cnnc2)c1O	3%	-7%	0%	.	1%
c1ccc(C[n+]2cccc(-c3cc4ccccc4[nH]3)c2)cc1	.	.	.	-13%[9.22 µM]	.
Oc1ccccc1/C=N/N1CCN(c2ccccn2)CC1	?	2.8µM*	?	.	13µM*
O=C(OCC1COc2ccccc2O1)c1ccccc1F (configuration not stated)	11%	2%	1%	-1%	6µM*
COc1ccc(NC(=O)CSc2nnnn2C2CCCCC2)c(OC)c1	-2%	-8%	0%	.	2%
Cc1cc(=O)n(CCO)c(O)c1C#N	0%	1%	1%	15%	1%
COc1cc(/C=N/NC(=O)c2cc3ccccc3[nH]2)ccc1O	-11%	7%	2%	.	17µM*
CC(C)c1ccc(OC(=O)c2cc(-c3ccc4c(c3)OCCO4)on2)cc1	.	.	.	.	-19%
c1ccc(-n2ncc3c(NCc4ccccn4)ncnc32)cc1	?	20%	20%	27%	?
CCOc1cc(NC(=O)C(C)C)c(OCC)cc1NC(=O)Nc1ccccc1	0%	5%	2%	.	3%
CNC(=O)C1=C(C)n2c(nc3ccccc32)NC1c1ccc(OC)cc1 (configuration not stated)	3%	3%	1%	3%	-3%
O=C(Nc1cccc(NC(=O)c2ccccc2Cl)c1)c1ccc(F)cc1	-1%	-2%	2%	.	?
C=CCc1ccccc1OCC(CN1CCCCC1)OC(C)=O (configuration not stated)	-5%	1%	2%	10%	6%
CCN(CC)c1ccc2cc(-c3nc4ccccc4n3C)c(=O)oc2c1	?	16%	?	?	1.9µM*
Cc1ccccc1-c1nc(CN2CCC(C(=O)NCc3ccccc3Cl)CC2)c(C)o1	.	.	.	5%	?
O=C(Cn1nnc(-c2ccc([N+](=O)[O-])cc2)n1)NNC(=O)c1ccccc1	5%	4%	-4%	.	2%

Compound activity from PubChem BioAssay.
